For test [1], the target named is CDK3/Cyclin E (Homo sapiens) (UniProt P24864+Q00526). The conditions noted are these: at 1 µM.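 Also: each figure is a mean percent inhibition of the CDK3/cyclin E complex.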
Test [2] addresses Cyclin-dependent kinase 4 (Homo sapiens) (UniProt P11802). The settings on record: at 0.1 µM.
The target is the same in test [3]. The conditions noted are these: at 1 µM.
The target of test [4] is Cyclin-dependent kinase 5 (Homo sapiens) (UniProt Q00535). The settings on record: at 0.1 µM.
The target is the same in test [5]. The settings on record: at 1 µM.
The target of test [6] is Cyclin-dependent kinase 6 (Homo sapiens) (UniProt Q00534). The settings on record: at 0.1 µM.
For test [7] the target is unchanged. The settings on record: at 1 µM.
The target of test [8] is Dual specificity protein kinase CLK2 (Homo sapiens) (UniProt P49760). The conditions noted are these: at 0.1 µM.
For test [9] the target is unchanged. The conditions noted are these: at 1 µM.
For test [10], the target named is Dual specificity protein kinase CLK3 (Homo sapiens) (UniProt P49761). The conditions noted are these: at 0.1 µM.
The target is the same in test [11]. The settings on record: at 1 µM.
Test [12] addresses Dual specificity tyrosine-phosphorylation-regulated kinase 1A (Homo sapiens) (UniProt Q13627). The conditions noted are these: at 0.1 µM.
Test [13] has the same target. The settings on record: at 1 µM.
Test [14] has as its target Dual specificity tyrosine-phosphorylation-regulated kinase 1B (Homo sapiens) (UniProt Q9Y463). The conditions noted are these: at 0.1 µM.
For test [15] the target is unchanged. The settings on record: at 1 µM.
The target of test [16] is T1, Dual specificity tyrosine-phosphorylation-regulated kinase 2 (Homo sapiens) (UniProt Q92630).
T1 sequence (whole entry): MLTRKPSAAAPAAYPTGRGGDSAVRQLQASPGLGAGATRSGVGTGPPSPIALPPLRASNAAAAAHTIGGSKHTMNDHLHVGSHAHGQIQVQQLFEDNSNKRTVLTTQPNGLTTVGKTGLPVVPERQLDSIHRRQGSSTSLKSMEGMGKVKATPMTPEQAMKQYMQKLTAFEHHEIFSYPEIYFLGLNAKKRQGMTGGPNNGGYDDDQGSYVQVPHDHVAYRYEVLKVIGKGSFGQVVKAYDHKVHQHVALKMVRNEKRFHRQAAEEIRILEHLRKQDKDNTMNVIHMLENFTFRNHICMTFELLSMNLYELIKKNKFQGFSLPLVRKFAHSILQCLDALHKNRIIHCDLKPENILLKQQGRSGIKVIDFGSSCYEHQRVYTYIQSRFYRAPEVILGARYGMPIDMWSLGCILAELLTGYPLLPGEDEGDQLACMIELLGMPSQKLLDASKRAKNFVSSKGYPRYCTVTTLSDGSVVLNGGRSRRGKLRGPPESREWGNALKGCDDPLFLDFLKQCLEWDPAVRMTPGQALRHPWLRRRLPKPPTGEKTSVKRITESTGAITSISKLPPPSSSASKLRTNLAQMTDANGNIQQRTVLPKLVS
The settings on record: at 0.1 µM.

In test [17] the target is T1, Dual specificity tyrosine-phosphorylation-regulated kinase 2 (Homo sapiens). The settings on record: at 1 µM.
The target in test [18] is Glycogen synthase kinase-3 alpha (Homo sapiens) (UniProt P49840). The settings on record: at 0.1 µM.
Test [19] has the same target. The settings on record: at 1 µM.
The target in test [20] is Glycogen synthase kinase-3 beta (Homo sapiens) (UniProt P49841). The settings on record: at 0.1 µM.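 Also: values are mean percent inhibition of GSK3B activity, from the GSK Published Kinase Inhibitor Set (PKIS) screening dataset.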
Glycogen synthase kinase-3 beta (Homo sapiens), sequence (P49841 whole entry, looked up): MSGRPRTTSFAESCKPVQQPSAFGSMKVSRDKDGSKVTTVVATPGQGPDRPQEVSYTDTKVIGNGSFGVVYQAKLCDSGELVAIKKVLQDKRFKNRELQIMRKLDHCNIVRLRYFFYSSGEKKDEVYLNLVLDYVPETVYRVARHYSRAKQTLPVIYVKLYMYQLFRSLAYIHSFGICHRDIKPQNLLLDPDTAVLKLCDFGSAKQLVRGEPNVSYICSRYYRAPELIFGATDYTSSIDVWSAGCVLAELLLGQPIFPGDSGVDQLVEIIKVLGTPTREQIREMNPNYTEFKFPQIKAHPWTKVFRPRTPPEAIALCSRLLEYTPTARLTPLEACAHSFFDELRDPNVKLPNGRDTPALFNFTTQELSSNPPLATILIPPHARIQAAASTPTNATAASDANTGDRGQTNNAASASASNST

Cyclin-dependent kinase 6 (Homo sapiens), sequence (Q00534 whole entry): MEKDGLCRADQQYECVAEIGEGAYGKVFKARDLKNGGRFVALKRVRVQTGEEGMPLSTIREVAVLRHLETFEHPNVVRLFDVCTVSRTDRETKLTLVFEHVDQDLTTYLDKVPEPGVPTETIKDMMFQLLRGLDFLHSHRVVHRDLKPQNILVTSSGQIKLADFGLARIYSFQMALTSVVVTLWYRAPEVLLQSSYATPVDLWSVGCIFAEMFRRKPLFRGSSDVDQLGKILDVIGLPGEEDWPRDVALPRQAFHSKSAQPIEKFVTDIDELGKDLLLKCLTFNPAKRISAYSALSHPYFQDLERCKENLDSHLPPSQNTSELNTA
Dual specificity tyrosine-phosphorylation-regulated kinase 1B (Homo sapiens), sequence (Q9Y463 whole entry, looked up): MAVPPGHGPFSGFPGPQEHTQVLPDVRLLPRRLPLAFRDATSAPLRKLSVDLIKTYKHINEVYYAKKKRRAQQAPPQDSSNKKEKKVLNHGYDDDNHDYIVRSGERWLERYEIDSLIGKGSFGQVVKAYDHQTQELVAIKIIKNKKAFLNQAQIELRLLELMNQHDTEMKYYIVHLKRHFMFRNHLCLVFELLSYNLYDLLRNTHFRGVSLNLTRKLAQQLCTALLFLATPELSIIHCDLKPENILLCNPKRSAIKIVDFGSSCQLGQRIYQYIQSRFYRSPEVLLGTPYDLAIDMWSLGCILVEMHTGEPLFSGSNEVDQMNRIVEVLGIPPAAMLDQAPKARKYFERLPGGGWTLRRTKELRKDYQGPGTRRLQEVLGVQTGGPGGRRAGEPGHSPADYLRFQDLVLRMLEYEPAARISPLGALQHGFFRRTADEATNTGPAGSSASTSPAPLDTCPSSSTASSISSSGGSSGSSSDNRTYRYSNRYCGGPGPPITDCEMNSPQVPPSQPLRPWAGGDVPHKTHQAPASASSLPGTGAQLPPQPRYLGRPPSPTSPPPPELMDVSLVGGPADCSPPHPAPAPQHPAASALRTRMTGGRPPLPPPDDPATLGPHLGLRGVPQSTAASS
Cyclin-dependent kinase 4 (Homo sapiens), sequence (P11802 whole entry): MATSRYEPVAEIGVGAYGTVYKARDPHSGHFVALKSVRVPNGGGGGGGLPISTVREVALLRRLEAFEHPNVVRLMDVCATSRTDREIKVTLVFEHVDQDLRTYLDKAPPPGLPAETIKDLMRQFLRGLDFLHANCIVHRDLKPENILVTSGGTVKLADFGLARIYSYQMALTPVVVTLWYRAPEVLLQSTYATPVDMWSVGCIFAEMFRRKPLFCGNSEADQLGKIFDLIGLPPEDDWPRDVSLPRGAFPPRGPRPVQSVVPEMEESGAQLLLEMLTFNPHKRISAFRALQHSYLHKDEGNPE
Cyclin-dependent kinase 5 (Homo sapiens), sequence (Q00535 whole entry, looked up): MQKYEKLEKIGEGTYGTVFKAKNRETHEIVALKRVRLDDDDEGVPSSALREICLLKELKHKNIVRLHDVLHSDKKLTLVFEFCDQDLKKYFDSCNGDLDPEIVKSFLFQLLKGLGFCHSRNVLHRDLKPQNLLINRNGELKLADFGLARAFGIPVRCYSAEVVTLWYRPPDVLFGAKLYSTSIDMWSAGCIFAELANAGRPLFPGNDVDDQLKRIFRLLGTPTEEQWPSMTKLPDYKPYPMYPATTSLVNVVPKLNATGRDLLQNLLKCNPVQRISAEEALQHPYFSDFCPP
Glycogen synthase kinase-3 alpha (Homo sapiens), sequence (P49840 2-483 limits assumed): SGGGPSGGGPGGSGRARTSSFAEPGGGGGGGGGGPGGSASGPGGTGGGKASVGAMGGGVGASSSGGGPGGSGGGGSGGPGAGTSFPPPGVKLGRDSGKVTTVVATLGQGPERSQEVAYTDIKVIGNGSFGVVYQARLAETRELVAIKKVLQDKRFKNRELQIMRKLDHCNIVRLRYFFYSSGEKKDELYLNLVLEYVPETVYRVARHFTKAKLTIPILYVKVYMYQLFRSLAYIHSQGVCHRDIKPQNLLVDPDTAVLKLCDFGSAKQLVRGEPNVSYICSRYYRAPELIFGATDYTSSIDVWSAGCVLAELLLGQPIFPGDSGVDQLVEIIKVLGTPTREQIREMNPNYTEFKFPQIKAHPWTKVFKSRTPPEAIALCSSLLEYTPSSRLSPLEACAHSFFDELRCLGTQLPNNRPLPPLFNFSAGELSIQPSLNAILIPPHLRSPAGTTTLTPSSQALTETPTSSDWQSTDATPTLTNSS
CDK3/Cyclin E (Homo sapiens), sequence (P24864 whole entry, looked up): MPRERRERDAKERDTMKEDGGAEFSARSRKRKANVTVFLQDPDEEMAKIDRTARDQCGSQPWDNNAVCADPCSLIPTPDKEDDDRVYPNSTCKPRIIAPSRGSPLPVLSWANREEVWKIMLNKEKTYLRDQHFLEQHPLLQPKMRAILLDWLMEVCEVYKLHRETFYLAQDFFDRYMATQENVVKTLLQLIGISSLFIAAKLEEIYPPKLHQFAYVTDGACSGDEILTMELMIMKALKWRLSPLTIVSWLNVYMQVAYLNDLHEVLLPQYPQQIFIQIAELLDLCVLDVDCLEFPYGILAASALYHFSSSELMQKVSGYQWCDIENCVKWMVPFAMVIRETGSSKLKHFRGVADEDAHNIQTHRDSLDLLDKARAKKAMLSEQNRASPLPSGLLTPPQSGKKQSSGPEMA
CDK3/Cyclin E (Homo sapiens), sequence (Q00526 whole entry, looked up): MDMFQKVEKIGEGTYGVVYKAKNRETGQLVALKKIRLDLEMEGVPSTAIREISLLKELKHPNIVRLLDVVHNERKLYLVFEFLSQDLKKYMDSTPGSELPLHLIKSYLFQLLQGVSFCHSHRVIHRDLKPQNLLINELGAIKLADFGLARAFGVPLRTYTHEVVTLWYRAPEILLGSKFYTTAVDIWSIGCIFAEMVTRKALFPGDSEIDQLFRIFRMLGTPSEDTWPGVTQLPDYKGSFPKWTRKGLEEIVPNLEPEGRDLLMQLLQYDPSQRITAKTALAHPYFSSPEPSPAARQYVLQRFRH
Dual specificity protein kinase CLK3 (Homo sapiens), sequence (P49761 whole entry, looked up): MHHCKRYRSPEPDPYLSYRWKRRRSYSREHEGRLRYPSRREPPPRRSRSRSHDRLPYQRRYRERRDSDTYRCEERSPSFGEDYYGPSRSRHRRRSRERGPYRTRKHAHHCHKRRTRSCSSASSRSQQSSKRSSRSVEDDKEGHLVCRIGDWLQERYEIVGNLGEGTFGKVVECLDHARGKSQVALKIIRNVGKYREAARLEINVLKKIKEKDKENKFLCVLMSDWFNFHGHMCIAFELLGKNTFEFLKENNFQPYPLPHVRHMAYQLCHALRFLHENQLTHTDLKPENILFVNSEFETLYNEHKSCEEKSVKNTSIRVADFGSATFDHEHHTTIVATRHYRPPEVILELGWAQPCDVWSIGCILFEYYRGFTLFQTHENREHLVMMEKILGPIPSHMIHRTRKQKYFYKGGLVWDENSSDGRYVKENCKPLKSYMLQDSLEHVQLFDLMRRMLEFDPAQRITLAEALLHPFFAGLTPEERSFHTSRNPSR
Dual specificity protein kinase CLK2 (Homo sapiens), sequence (P49760 whole entry, looked up): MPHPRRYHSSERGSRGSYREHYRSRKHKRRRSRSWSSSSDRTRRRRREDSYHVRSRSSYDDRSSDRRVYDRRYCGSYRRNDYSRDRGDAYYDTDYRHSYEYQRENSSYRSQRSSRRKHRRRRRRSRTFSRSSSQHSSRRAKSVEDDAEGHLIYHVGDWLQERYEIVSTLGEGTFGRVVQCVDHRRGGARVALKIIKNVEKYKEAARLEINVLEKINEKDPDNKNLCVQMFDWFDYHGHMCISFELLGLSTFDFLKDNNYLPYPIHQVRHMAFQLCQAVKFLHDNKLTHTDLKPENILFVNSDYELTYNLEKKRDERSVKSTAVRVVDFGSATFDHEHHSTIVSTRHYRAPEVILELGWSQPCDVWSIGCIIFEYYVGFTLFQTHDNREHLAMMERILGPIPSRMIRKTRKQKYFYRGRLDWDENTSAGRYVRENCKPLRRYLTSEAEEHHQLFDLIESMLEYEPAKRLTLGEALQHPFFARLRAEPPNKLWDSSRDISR

Broadly, the inhibition is the drop in the measured response relative to a control, in per cent. As for `COc1ccc(-c2ccc3c(NC(=O)C4CC4)n[nH]c3n2)cc1`, the inhibition in test [1] turned out to be 3.03%; in test [2] it was 1.65%; in [3], 11.4%; in [4] it was 0.42%; in test [5] it was 2.12%; in [6], 5.98%. Also, the inhibition in test [7] came out at 38%; in [8] it was 0.68%; in [9], 1.56%; in test [10], 0.83%; in test [11], 2.15%; in test [12], 0.91%. Further, the inhibition was 1.49% in test [13]; -0.93% in test [14]; 0.04% in test [15]; 1.19% in test [16]; 2.63% in test [17]; 3.01% in [18]. Moreover, the inhibition in test [19] turned out to be 8.2%.

`O=C(Nc1n[nH]c2cc(-c3ccccc3)ccc12)C1CC1`: the inhibition came to 4.6% in test [1]; 3.5% in test [2]; 9.81% in [3]; 1.28% in test [4]; 5.17% in test [5]; 1.28% in test [6]. Moreover, the inhibition in [7] was 23.7%; in [8], 1.71%; in [9], 2.28%; in test [10], 0.78%; in [11], 2.33%; in [12] it was 5.04%. Further, the inhibition in [13] turned out to be 6.14%; in test [14], 1.94%; in [15], 3.5%; in test [16], 2.82%; in test [17] it was 4.68%; in [18], 6.53%. The inhibition in test [19] worked out at 32.7%.

In the case of `COc1ccc(C2=C(N3CCc4ccccc43)C(=O)NC2=O)cc1`, the inhibition in test [1] was -1.35%; in [2], 3.95%; in test [3] it was 4.61%; in [4] it was 1.51%; in test [5] it was 3.83%; in test [6], 4.88%. Besides, the inhibition in test [7] is 7.18%; in [8] it was 0.19%; in [9] it was 7.06%; in test [10], 2.88%; in test [11], 4.16%; in test [12], 4.7%. Moreover, the inhibition in test [13] is 13%; in test [14], 1.97%; in test [15], 8.53%; in test [16] it was 3.77%; in test [17], 5.13%; in [18], 11.5%. Besides, the inhibition in test [19] came to 42.9%.

`Cc1ccc(NC(=O)c2ccoc2)cc1-c1ccc(C(=O)NCC2CC2)cc1`: the inhibition was -5.1% in test [1]; 0.87% in [2]; 2.89% in test [3]; 0.24% in test [4]; 1.07% in test [5]; -5.62% in test [6]. The inhibition was 0.19% in [7]; 0.43% in test [8]; -2.64% in test [9]; 0.53% in test [10]; 0.49% in test [11]; 2.62% in test [12]. Further, the inhibition is 3.4% in test [13]; -0.58% in test [14]; 2.65% in test [15]; 1.99% in test [16]; 0.34% in test [17]; 11% in [18]. Moreover, the results for the inhibition in test [19] and in test [20] were 0.83% and 6.09%, respectively.

Regarding `Fc1ccc(-c2ncn(CCCN3CCOCC3)c2-c2ccncc2)cc1`, the inhibition in test [1] is 1.42%; in test [2], 0.02%; in test [3], 5.08%; in test [4], 1.43%; in test [5] it was 3.98%; in test [6] it was -8.34%. Also, the inhibition in test [7] is -1.04%; in test [8], 1.11%; in test [9] it was 2.52%; in test [10] it was -1.43%; in test [11], 0.51%; in test [12] it was -0.26%. Further, the inhibition in [13] was 0.01%; in [14] it was -0.42%; in [15], -0.19%; in [16], -0.03%; in test [17], 0.55%; in test [18], -0.11%. The inhibition in test [19] was 4.21%; in test [20] it was -0.54%.

Regarding `CS(=O)(=O)CCNCc1cc(-c2cc3c(Nc4ccc(OCc5cccc(F)c5)c(Cl)c4)ncnc3s2)cs1`, the inhibition is -0.74% in test [1]; 2.57% in test [2]; 4.29% in [3]; 0.44% in [4]; 0.56% in test [5]; -2.32% in test [6]. The inhibition in test [7] was -0.13%; in [8], 2.41%; in test [9], 2.14%; in test [10], 2.21%; in test [11], 0.02%; in test [12], 2.31%. Besides, the inhibition was 3.13% in [13]; -1.81% in [14]; -0.61% in test [15]; 3.75% in test [16]; 8.37% in [17]; 2.31% in test [18]. For the same compound, the inhibition is 2.97% in test [19] and 1.53% in [20].

Turning to `Fc1ccc(-c2ncn(C3CCNCC3)c2-c2ccnc(Oc3ccc(F)c(F)c3)n2)cc1`, the inhibition in test [1] was -1.08%; in test [2], 0.19%; in test [3] it was 3.54%; in test [4], 1.99%; in test [5], 3.94%; in test [6], -4.37%. In addition, the inhibition in test [7] was -0.06%; in test [8], 0.86%; in test [9] it was -0.42%; in test [10], -3.62%; in test [11], -3.79%; in test [12], -2.02%. Also, the inhibition in test [13] is -0.16%; in [14], -4.48%; in test [15], -2.53%; in test [16] it was 1.98%; in [17], 2.31%; in test [18], 0.07%. Besides, the inhibition in test [19] is 2.94%; in test [20] it was -0.48%.

The values above are taken from ChEMBL document CHEMBL1961873, “Compounds: GSK PKIS; Assays: Nanosyn kinase panel” (2012).
